The source of these data is PubChem BioAssay (NCI).

SMILES strings stand for the structures. The panel holds about 83,000 compounds, 20% with a hit somewhere; the sample as a whole holds those more often.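 48-hour exposure, single concentration, 96-well plates; percent growth endpoint where 0 means no net growth. Active: below 10.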 Unmarked numbers belong to inactive results. Active and inactive are the calls of the source.

The test system of this assay is COLO 205 colon. Description: NCI-60 one-dose screen, 48 h (100 = growth as untreated, 0 = no growth, -100 = all killed). The settings on record: 10 µM unless noted.
For `CNC(=O)c1cc(Oc2ccc3nc(NC(=O)Nc4ccc(CN5CCOCC5)c(C(F)(F)F)c4)sc3c2)ccn1`, the growth was 21%. The figure for `Cc1cc(N/N=C/c2nc(-c3ccc(Cl)cc3)oc2C)c2cc(Br)ccc2n1` is 91.6%; for `COc1cc(-c2cc(-c3nc4ccc(Cl)cc4[nH]3)[nH]n2)cc(OC)c1OC` it is 60.5%. The figure for `COc1ccc(-c2cc(-c3cccnc3)nc3sc4c(=O)n(-c5ccc(C)cc5)cnc4c23)cc1OC` is 97.6%; for `CN(C)c1ccc(/C=C\C2=[N+](C)c3ccccc3C2(C)C)cc1` it is -78.8% (active). The figure for `COc1ccc(-c2cc(-c3cccnc3)nc3sc4c(=O)n(-c5ccc(C)cc5)nnc4c23)cc1OC` is 102%; for `COc1ccc(C/C(C)=C(\c2ccc(Cl)cc2)c2ccc(OCCN3CCCCCC3)cc2)cc1` it is 65.2%; for `O=C1C=CC(=O)N1c1ccc(Cc2ccc(N3C(=O)C=CC3=O)cc2)cc1` it is 115%. Consider `CN1CCN(Cc2ccc(NC(=O)c3[nH]ncc3Nc3ncnc4[nH]ccc34)cc2)CC1`, for which the growth was -51% (active).

For `O=C(Nc1ccc(Oc2ccc(F)cc2)c(Cl)c1)c1cccnc1`, the growth was 120%.

In the case of `OC(c1cccc(C(F)(F)F)c1)c1cnccc1NC1CCCCCC1` (stereo not drawn), the growth is -76.3% (active).

As for `NS(=O)(=O)c1ccc(Nc2nc3n[nH]c(Nc4ccccc4)c3c(=O)[nH]2)cc1`, the growth is 96.6%. The figure for `O=C1/C(=C/c2ccccc2)CN(CCC(=O)N2C/C(=C\c3ccccc3)C(=O)/C(=C/c3ccccc3)C2)C/C1=C\c1ccccc1` is 82.4%; for `CN1CCN(Cc2ccc(NC(=O)c3[nH]ncc3Nc3ncnc4c3CCC4)cc2)CC1` it is -37.5% (active). The figure for `O=C1C(=O)N(CCCCn2cc(CO)nn2)c2ccccc21` is 111%; for `Cc1cc(Nc2nc(N3CCN(C)CC3)nc3ccccc23)n[nH]1` it is 58%. The figure for `CC(=O)C1=C(O)C=C2Oc3c(C(=O)/C=C/c4cc(Cl)cc(Cl)c4)c(O)c(C)c(O)c3[C@]2(C)C1=O` is -70.3% (active); for `O=C(Nc1ccc(CN2CCOCC2)cc1)c1[nH]ncc1Nc1ncnc2sccc12` it is -34.9% (active). For the molecule `COc1cc(-c2c3sc(=O)[nH]c3nc3c2c(=O)[nH]n3C(C)C)cc2c1OCO2`, the growth is 119%. The figure for `O=C1/C(=C/c2ccc(Cl)c(Cl)c2)CN(C(=O)CCN2CCC(=NO)CC2)C/C1=C\c1ccc(Cl)c(Cl)c1` is -84.6% (active). The figure for `CCN(CC)CCCC(C)Nc1ccnc2c(OC)cccc12` (stereo not drawn) is 114%; for `COc1ccc(-c2cn3c(-c4ccc(OC)cc4)cnc3c(Oc3ccc4c(C)cc(=O)oc4c3)n2)cc1` it is 56.1%; for `CN1CCN(Cc2ccc(NC(=O)c3[nH]ncc3Nc3ncnc4sccc34)cc2)CC1` it is -8.12% (active).

On to `O=C([C@@H](COCc1ccccc1)N1C(=O)[C@@H](N2C(=O)OC[C@@H]2c2ccccc2)[C@H]1/C=C/c1ccccc1)N1CCC(CCN2CCCCC2)CC1`, for which the growth is 65.1%. With `OCCNCCNc1c2ccccc2nc2ccccc12` the figure was 47.9%; with `CC[C@H](Nc1ncnc(N)c1C(N)=O)c1nc2cccc(NCc3ccc(C(=O)NO)cc3)c2c(=O)n1-c1ccccc1`, 78.3%. As to `CCCCCCCCCc1cc(CN2CCCCC2)c(O)c(CN2CCCCC2)c1`, the growth was 64.3%. Turning to `CN1CCN(Cc2ccc(NC(=O)c3cncc(C#Cc4cnc(N)c5cccnc45)c3)cc2C(F)(F)F)CC1`, the growth was -20.5% (active).

Consider `C=C1CC2(OC1=O)C(=O)N(CCCCCCCCCCCCN1C(=O)C3(CC(=C)C(=O)O3)c3ccccc31)c1ccccc12` (stereo not drawn), for which the growth is 82.6%. With `Cn1c2ccccc2c2c3c(c4c5ccccc5[nH]c4c21)C(=O)N(N)C3=O` the figure was 56.8%; with `Cn1c2ccccc2c2c3c(c4c5ccccc5n(CCCCCC#N)c4c21)C(=O)N(O)C3=O`, 62.8%; with `COC(/C=C/c1ccc([N+](=O)[O-])cc1)OC`, 110%. With `O=C(CNC1C2CC3CC(C2)CC1C3)Sc1nnc2sc3ccccc3n12` (stereo not drawn) the figure was 106%; with `C=CC[N+]1(CC)CCN=C1CCCCCCCCCCCCCCCCC` (stereo not drawn), -100% (active). With `CN1CCN(Cc2ccc(NC(=O)c3[nH]ncc3Nc3ccnc4ccsc34)cc2)CC1` the figure was 18.9%; with `CN1/C(=C\C=C\C2=[N+](C)c3ccccc3C2(C)C)C(C)(C)c2ccccc21`, -88.5% (active); with `CS(=O)(=O)c1ccc(-c2cnc3ccc(-c4cccc(S(C)(=O)=O)c4)nn23)cc1`, 46.2%. Turning to `COc1ccc(C/C(C)=C(\c2ccc(OCCN3CCCCCC3)cc2)c2ccc(OC(=O)C3CCCCC3)cc2)cc1`, the growth is 10.5%.
